# Source: PubChem
# This excerpt belongs to a sample that is enriched for hits.
# Glioma ERSR ind: induces the endoplasmic reticulum stress response in human glioma cells; AID 602332; Potency, µM, for inactives: at the highest dose activation, hits mostly activators; actives 0.02% (n = 420,000); U87-MG GRP78 promoter luciferase reporter, 16 h; further: series mostly up to about 76 µM; % of control where 0% means no effect; nearly all actives have a fitted effect of over 35% in size
#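 Stably transfected U87-MG glioma cells carrying a GRP78-based luciferase sensor; 16 h compound incubation. Luminescence end-point read 10 min after Bright-Glo addition at room temperature.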
# Sfp PPTase inh: blocks B. subtilis Sfp PPTase activity; Biochemical Sfp PPTase activity, qHTS; Q9F4F7; Potency, µM, for inactives: largest response in the series, negative = inhibition, usual class: inhibitors; actives 3.5% (n = 310,000); AID 1490;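 further: the enzyme is Sfp with the accession as filed and its product quenches rhodamine fluorescence; 0% = enzyme reaction without inhibitor and -100% = no enzyme wells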
#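 After 15 min at room temperature with compound, 15 nM Sfp received 5 uM rhodamine-CoA plus 12.5 uM BHQ-2-ybbR (50 mM Hepes pH 7.6, 10 mM MgCl2). Rate came from the fluorescence difference over 30 min, ex 525/em 598 nm.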
# G9a block: inhibitors of human histone lysine methyltransferase G9a | actives 8.8% (n = 350,000) | G9a H3K9 monomethylation, AlphaScreen, 2 h | Potency, µM (top dose mostly 102 µM), without a hit: at the top dose activity, negative = inhibition, hits mostly inhibitors | Q96KQ7; further: on the % scale 0 is the no-effect control and ±100 the full control effect; nearly all actives have a fitted effect of over 75% in size
#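 G9a (20 nM) preincubated 15 min RT with compounds, then 500 nM biotinylated H3K9 peptide and 20 uM SAM added; 2 h RT reaction. Monomethyl-H3K9 product detected by AlphaScreen with anti-H3K9me1 antibody, streptavidin donor and anti-rabbit IgG acceptor beads.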
# VDR inh: inhibitors of human vitamin D receptor. Potency, µM, inactives show max response, negative = inhibition, hits mostly inhibitors. VDR-SRC2-3 peptide fluorescence polarization, 2 h. actives 0.93% (n = 400,000); further: on the % scale 0 is the no-effect control and ±100 the full control effect
#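 Inhibition of the VDR/SRC2-3 peptide interaction is quantified by fluorescence polarization. Compounds (23 nl, pintool) incubate with the reagents for 2 hours at ambient room temperature.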
# 12-LOX inh: blocks human arachidonate 12S-lipoxygenase. P18054. actives 1.1% (n = 580,000). Potency, µM (titrated, usually from 108 µM), for the others: top-dose activity change, negative = inhibition, hits mostly inhibitors. purified 12hLO, xylenol orange hydroperoxide absorbance; further: on the % scale 0 is the no-effect control and ±100 the full control effect
# Target sequence (P18054 whole entry, looked up): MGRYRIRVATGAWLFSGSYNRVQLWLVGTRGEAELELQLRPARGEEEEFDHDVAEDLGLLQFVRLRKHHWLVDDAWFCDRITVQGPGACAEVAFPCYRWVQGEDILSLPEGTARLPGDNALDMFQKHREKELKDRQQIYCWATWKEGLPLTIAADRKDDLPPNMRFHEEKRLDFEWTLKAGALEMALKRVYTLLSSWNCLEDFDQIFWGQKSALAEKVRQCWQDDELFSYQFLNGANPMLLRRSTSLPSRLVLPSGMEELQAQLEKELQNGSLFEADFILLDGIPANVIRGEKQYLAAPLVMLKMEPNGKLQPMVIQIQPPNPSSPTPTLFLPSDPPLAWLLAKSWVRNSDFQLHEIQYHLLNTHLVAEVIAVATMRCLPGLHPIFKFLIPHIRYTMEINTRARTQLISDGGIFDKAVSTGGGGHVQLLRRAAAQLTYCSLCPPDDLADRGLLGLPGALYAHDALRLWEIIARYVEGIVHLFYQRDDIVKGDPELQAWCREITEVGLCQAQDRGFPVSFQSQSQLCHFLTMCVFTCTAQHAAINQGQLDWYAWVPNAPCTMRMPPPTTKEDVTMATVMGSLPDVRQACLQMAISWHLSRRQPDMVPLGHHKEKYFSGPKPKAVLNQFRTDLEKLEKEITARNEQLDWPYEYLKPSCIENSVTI
#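 Hydroperoxide product was detected by ferrous iron/xylenol orange as the 573 to 405 nm absorbance ratio. Arachidonic acid at 40 uM (final) was turned over for 30 min at room temperature by 150 nM human 12hLO, pH 7.0 Hepes buffer, after 15 min compound preincubation.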
# Starred values were filed as active, the others as inactive; u = inconclusive; x = not tested or not shown; [ ] = remark or other dose. The call rests on the fitted dose curve; in most records, active means well fitted curve in the direction sought with a large enough effect; inconclusive means small, poorly fitted or top-dose-only effect, or another doubt; inactive means no such curve, though single readings can be large; an effect the other way counts as inactive or inconclusive. Potency means the concentration at half of the fitted maximal effect.
SMILES,Glioma ERSR ind,Sfp PPTase inh,G9a block,VDR inh,12-LOX inh
COC1CN(c2cccc(F)c2)C12CCN(C(=O)C1CCCCC1)CC2 (configuration not stated),x,x,x,x,24%
CN1CCN(c2cc(=O)n(C3CCCCC3)c(=O)[nH]2)CC1,-1%,18%,35µM*,-3%,16%
COCc1cc(=O)n(CC(=O)Nc2cc(Cl)ccc2OC)c(N2CCOCC2)n1,x,x,x,x,19%
Cc1ccc(CC(=O)Nc2ccc3c(c2)N(C)C(=O)c2ccccc2S3)cc1,2%,x,4µM*,-23%,-16%
Cc1nn(-c2ccccc2)c(C)c1/C=N/n1c(-c2ccccc2Br)n[nH]c1=S,-1%,u,3.2µM*,-16%,-47%
C[C@H](NC(=O)[C@@H]1Cc2ccccc2CN1)C(=O)NC1CCCCC1,-4%,0%,79µM*,3%,4%
O=C(/C=C/c1ccco1)NCCc1ccc(F)cc1,5%,-13%,40µM*,-3%,u
Cc1ccc(-c2nc(S(=O)(=O)c3ccccc3)c(N(C)C)o2)cc1,x,x,x,x,-8%
O=C(COC(=O)/C=C/c1ccco1)NCc1ccco1,1%,50µM*,32µM*,-8%,-18%
CCOC(=O)c1cc2c(ccn2C)n1Cc1cc(C)ccc1C,-3%,-10%,50µM*,-8%,13%
COc1ccc2[nH]cc(CCNC(=O)CCC[C@H]3NC[C@@H]4C[C@H]3CN(Cc3ccccc3)C4)c2c1,x,x,x,x,4µM*
Cc1ccc(C#CC[N+]2(CC#Cc3ccc(C)cc3)CCCCC2)cc1,-7%,-8%,89µM*,2%,u
O=C(Nc1ccc(Cl)cc1C(F)(F)F)c1ccc(-c2ccccc2)cc1,x,x,x,x,9%
COc1ccc(OC)c(NC(=O)c2cc3ccccc3o2)c1,-4%,-2%,-45%[59 µM],-8%,0%[57.4 µM]
COc1cc(OC)c(OC)cc1/C=C1/Cc2ccccc2C1=O,-3%,11%,-9%[2.33 µM],-5%,0%
CN1CCc2c(sc3c2C(=O)NC(c2ccc(C(C)(C)C)cc2)N3)C1 (configuration not stated),-3%,x,8.9µM*,-27%,225%
Cc1ccc(N(C(C)C(=O)NCc2ccncc2)S(C)(=O)=O)cc1 (configuration not stated),x,x,x,x,0%
COc1cc(-c2c(NC(=O)C(C)C)n(C)c3ccccc3c2=O)cc(OC)c1OC,x,x,x,x,-4%
COc1ccc(N2C(=O)/C(=C/c3cccs3)NC2=S)cc1,1%,10µM*,1.8µM*,u,u
COC(=O)c1c(C)[nH]c(-c2csc(N)n2)c1C,1%,45µM*,u,34%,u
CN(Cc1ccco1)c1ccnc(-c2cccc(C#N)c2)n1,1%,u,-36%[0.501 µM],35µM*,u
O=C(O)CSc1nnc(-c2cccs2)n1-c1ccc(Cl)cc1,-6%,26%,u,u,-62%
CCC/C=C/CO,x,x,x,x,7%[176 µM]
COc1ccc(NC(=O)CSc2ccc(-c3cccnc3)nn2)cc1,-1%,6%,x,2%,0%
CC(C)CCNc1nc(C(=O)OCC(=O)NC(=O)NCC(C)C)cs1,x,x,x,x,-6%
SMILES,Glioma ERSR ind,Sfp PPTase inh,G9a block,VDR inh,12-LOX inh
Cc1ccc(C2CC(=O)N3CN(Cc4ccco4)CSC3=C2C#N)cc1 (configuration not stated),-4%,2.2µM*,u,u,6.3µM*
O=C(CSc1ncnc2ccccc12)c1cccs1,-4%,-64%,22µM*,-8%,-29%
O=C(O)/C=C/c1ccc(S(=O)(=O)Nc2ccc(OCc3ccccc3)cc2)cc1,6%,-3%,17%[59 µM],-4%,-24%
CN1/C(=C/C2CC(=O)N(c3cccc4ccccc34)C2=O)C(C)(C)c2ccccc21 (configuration not stated),-4%,1%,u,15%,u
COc1ccc(C2NC(=O)NC(C)=C2[N+](=O)[O-])cc1OC (configuration not stated),-2%,10%,23%[59 µM],1%,4%
CCCCCCCCOS(=O)(=O)O,x,x,x,x,3%[176 µM]
Cc1ccc(-c2ccc(CCC(=O)O)n2Cc2ccco2)cc1,-3%,-18%,50µM*,-19%,u
S=C(Cc1ccccc1)NCCc1ccccc1,-4%,x,0%[2.33 µM],-8%,-18%
Fc1ccc(Cc2nc3nccc(-c4cccs4)n3n2)cc1,x,x,x,x,15%
COc1ccc(OC)c(NC(=O)COC(=O)CCc2nc3ccccc3c(=O)[nH]2)c1,-5%,x,x,-21%,u
COc1ccc(CCNC(=O)CN(c2ccc(F)c(Cl)c2)S(C)(=O)=O)cc1OC,x,x,x,x,-31%
Cc1ccc(O)c(C2=NNC(O)(C(F)(F)F)C2)c1 (configuration not stated),-7%,23%,56µM*,14%,13%
COc1cc(/C=C(\C#N)c2nc3ccccc3n2C)cc(OC)c1O,7%,6%,22µM*,-21%,u
Cc1ccc(-c2c(C)c(-c3ccc(F)cc3)nc(N)c2C#N)o1,-5%,18µM*,13µM*,-6%,u
CN1CCN(CC(=O)Nc2ccccc2Sc2ccccc2)CC1,0%,79µM*,u,-5%,u
O=C(NC1CCCCC1)c1ccncc1,x,x,x,x,-47%
Brc1ccc(-c2cn3c4ccccc4nc3n2CCCN2CCCC2)cc1,x,x,x,x,10µM*
COc1ccc(-n2c(=O)c3c4c(sc3n(Cc3ccccc3)c2=O)CCC4)c(OC)c1,4%,x,u,3%,-2%
Cn1c(N2CCOCC2)nc(-c2ccccc2)c1-c1ccccc1,0%,1%,50µM*,11%,2%
O=C(NCCN1CCN(C(=O)c2ccccc2)CC1)C(=O)Nc1ccccc1,x,x,x,x,11%
COc1cc(C2C(C(=O)c3ccco3)=C(O)C(=O)N2Cc2ccccc2)ccc1O (configuration not stated),2%,1%,71µM*,-6%,u
CCCCCC(=O)NNC1CC(=O)N(c2cccc(OCC)c2)C1=O (configuration not stated),-4%,-8%,x,-2%,6%
CCOC(=O)c1cnc2c(Cl)cccc2c1Nc1ccccc1OC,x,x,x,x,1%
CC(C)(C)C(=O)[C@@H]1[C@@H]2C(=O)N(c3ccc4c(c3)OCCO4)C(=O)[C@@H]2C2c3ccccc3C=CN21 (some centres not stated),3%,-15%,8.9µM*,-14%,x
O=C(NC1CCSc2ccccc21)c1ccc([N+](=O)[O-])cc1 (configuration not stated),1%,18%,-11%,24%,u
Cc1cc2oc(=O)cc(CN3CCCCC3)c2cc1C,0%,1%,-5%,7%,u
CCSC1=N/C(=C\c2ccc(-c3ccccc3[N+](=O)[O-])o2)C(=O)S1,-6%,u,46%[0.501 µM],-12%,u
